# Laboratory results: the supplement of paper PMC6411743
# ± gives the standard deviation of the averaged measurements. The full data set covers some 6,200 targets. This sample favours those with the largest changes.
# Compound: Nc1ncnc2c1ncn2[C@@H]1O[C@H](COP(=O)(O)OP(=O)(O)NP(=O)(O)O)[C@@H](O)[C@H]1O [adenylyl imidodiphosphate]
# Test: NP40-soluble protein abundance relative to vehicle (solubility fold change) (ratio); higher = more soluble protein in presence of AMP-PNP
# In short: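 Data come from three independent experiments in which Dounce-homogenised Jurkat crude lysate was treated at eight concentrations from 0.1 to 10 mM. Treatment ran 10 min at room temperature and then 3 min at 37 °C, after which 0.8% NP40 and benzonase were added for 60 min at 4 °C before ultracentrifugation. The supernatant underwent TMT labelling and LC-MS/MS, and vsn-normalised intensities were expressed as fold change against the detergent-processed vehicle in each replicate.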
# Sequence of UniProt P40222 (P40222 whole entry): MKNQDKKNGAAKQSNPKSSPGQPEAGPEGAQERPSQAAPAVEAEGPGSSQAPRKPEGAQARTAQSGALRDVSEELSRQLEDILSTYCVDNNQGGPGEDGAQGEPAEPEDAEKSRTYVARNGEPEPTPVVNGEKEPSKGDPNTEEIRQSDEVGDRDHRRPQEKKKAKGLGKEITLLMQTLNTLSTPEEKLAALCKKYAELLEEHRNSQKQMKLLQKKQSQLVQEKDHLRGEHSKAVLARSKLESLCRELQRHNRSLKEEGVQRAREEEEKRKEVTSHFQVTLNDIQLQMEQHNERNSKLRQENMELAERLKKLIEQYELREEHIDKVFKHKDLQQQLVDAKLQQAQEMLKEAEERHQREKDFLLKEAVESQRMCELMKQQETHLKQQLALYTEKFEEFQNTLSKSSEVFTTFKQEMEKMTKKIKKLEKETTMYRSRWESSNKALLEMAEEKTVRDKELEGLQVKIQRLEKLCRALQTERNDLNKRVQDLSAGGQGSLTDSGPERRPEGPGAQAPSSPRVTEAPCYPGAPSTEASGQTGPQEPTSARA
# Sequence of UniProt P67809 (P67809 whole entry): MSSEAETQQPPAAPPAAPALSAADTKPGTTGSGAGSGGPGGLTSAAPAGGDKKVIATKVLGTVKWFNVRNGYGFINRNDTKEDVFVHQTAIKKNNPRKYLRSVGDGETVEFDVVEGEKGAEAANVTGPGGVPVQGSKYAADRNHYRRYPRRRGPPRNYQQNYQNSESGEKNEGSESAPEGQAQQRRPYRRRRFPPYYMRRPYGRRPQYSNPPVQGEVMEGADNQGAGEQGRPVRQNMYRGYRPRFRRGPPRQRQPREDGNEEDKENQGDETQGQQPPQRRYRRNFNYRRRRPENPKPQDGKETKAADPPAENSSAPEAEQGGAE
# Sequence of UniProt P14854 (P14854 whole entry): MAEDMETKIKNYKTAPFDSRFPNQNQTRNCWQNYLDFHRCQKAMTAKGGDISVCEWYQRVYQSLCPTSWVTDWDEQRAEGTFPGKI
# Sequence of UniProt P61599 (P61599 whole entry): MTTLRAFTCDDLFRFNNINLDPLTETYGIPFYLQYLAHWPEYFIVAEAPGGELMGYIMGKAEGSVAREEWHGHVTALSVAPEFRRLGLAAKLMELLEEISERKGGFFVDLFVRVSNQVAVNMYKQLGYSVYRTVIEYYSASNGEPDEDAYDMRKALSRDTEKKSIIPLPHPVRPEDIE
# Sequence of UniProt P17096 (P17096 whole entry): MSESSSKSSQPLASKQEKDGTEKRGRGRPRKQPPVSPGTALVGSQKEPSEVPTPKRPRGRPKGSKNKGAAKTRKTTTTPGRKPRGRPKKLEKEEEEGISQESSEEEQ
# Sequence of UniProt P31751 (P31751 whole entry): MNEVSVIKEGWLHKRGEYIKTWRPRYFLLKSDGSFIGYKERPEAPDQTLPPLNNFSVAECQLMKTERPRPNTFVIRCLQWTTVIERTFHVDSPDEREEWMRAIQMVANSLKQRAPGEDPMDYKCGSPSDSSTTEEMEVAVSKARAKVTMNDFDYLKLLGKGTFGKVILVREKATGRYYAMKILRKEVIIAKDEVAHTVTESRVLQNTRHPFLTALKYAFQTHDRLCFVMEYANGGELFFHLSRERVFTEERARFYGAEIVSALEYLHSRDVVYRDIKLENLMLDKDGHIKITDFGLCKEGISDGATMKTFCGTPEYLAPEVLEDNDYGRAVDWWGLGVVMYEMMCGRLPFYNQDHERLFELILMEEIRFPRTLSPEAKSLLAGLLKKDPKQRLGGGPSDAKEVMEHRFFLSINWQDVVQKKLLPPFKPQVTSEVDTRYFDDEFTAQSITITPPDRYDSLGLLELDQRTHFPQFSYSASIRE
# Sequence of UniProt P11166 (P11166 whole entry): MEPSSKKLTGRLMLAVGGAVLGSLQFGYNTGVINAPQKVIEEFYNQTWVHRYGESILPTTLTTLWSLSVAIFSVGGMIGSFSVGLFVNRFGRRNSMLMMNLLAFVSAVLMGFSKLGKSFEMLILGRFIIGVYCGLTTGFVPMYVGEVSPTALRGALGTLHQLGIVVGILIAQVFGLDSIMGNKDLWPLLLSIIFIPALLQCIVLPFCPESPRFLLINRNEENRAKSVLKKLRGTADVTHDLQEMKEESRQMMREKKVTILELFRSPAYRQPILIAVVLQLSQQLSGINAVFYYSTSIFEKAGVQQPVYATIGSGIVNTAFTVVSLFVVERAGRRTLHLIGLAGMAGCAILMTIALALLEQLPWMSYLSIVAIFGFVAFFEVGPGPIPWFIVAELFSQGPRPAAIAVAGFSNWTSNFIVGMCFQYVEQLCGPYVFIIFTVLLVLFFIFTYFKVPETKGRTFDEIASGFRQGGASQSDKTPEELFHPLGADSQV
# Sequence of UniProt Q12769 (Q12769 whole entry, one chain of several): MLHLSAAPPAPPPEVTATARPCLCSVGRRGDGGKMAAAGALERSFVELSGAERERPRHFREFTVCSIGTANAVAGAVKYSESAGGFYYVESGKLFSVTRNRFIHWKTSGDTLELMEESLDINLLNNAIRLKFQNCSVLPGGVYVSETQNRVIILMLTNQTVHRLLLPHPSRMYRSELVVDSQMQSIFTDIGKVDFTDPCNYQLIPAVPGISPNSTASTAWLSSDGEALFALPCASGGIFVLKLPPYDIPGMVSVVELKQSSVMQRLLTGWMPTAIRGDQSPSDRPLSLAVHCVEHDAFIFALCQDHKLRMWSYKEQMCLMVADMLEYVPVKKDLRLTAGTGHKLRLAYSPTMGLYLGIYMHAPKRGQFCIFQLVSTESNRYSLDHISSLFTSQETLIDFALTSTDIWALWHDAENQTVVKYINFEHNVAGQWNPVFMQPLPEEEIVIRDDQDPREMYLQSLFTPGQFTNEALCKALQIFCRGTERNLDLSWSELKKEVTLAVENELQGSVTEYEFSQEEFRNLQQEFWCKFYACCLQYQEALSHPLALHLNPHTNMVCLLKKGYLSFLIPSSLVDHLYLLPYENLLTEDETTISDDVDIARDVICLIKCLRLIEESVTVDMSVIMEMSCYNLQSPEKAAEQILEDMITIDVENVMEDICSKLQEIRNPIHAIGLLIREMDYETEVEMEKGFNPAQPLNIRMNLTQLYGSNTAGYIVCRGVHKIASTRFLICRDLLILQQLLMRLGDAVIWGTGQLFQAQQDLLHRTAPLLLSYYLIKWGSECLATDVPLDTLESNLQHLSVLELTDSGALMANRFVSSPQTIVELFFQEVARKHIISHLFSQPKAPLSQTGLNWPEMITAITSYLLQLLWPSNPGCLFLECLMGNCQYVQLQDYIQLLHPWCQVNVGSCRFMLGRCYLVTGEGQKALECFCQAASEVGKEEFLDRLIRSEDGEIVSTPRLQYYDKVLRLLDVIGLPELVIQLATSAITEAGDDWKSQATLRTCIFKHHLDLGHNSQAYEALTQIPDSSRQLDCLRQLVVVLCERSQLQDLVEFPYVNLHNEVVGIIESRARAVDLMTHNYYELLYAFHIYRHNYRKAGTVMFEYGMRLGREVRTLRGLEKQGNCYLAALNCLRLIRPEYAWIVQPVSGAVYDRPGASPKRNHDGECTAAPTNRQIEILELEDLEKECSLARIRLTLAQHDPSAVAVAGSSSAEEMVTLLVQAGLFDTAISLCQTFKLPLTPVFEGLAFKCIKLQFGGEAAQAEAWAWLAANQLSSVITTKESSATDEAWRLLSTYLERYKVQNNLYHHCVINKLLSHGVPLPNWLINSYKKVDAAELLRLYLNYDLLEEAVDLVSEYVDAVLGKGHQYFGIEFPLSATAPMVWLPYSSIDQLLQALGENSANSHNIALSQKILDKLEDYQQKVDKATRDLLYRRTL
# Sequence of UniProt Q13217 (Q13217 whole entry): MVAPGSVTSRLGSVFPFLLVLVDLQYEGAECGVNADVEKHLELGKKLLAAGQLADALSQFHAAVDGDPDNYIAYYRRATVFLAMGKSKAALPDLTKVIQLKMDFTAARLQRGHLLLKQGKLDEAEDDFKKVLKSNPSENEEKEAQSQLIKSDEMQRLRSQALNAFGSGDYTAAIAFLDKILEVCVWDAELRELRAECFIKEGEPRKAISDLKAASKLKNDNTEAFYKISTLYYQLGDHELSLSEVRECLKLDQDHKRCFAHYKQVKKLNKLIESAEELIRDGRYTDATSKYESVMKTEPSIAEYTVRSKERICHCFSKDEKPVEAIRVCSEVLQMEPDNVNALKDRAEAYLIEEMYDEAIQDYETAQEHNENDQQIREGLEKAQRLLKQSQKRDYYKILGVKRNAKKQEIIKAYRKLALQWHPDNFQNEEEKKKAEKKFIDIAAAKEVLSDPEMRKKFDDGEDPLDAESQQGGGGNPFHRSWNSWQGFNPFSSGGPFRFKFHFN
# Sequence of UniProt P30038 (P30038 whole entry): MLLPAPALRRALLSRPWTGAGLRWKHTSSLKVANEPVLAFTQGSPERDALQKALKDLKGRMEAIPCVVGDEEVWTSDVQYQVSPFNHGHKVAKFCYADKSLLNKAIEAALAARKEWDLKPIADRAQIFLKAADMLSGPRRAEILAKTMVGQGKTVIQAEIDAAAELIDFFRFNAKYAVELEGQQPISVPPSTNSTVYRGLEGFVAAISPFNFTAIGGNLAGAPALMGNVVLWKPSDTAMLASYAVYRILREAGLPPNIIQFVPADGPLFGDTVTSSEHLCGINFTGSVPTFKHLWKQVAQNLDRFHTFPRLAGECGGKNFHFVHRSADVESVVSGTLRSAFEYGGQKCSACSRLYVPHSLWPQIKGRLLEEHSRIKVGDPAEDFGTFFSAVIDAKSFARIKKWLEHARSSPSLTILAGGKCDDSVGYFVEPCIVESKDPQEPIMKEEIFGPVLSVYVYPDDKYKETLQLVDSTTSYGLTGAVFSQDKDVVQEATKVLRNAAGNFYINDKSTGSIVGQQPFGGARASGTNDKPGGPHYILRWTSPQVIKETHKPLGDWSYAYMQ
# Sequence of UniProt P51571 (P51571 whole entry): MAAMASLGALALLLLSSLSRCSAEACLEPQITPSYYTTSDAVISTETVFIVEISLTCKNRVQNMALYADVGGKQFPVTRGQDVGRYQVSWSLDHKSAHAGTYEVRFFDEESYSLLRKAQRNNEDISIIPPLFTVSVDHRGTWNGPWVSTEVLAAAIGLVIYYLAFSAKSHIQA
Target,NP40-soluble protein abundance (concentration: 1mM),NP40-soluble protein abundance (concentration: 2mM),NP40-soluble protein abundance (concentration: 4mM),NP40-soluble protein abundance (concentration: 6mM),NP40-soluble protein abundance (concentration: 8mM),NP40-soluble protein abundance (concentration: 10mM)
TXLNA (UniProt P40222),1.04 ± 0.059,1.17 ± 0.13,1.08 ± 0.14,1.21 ± 0.15,1.35 ± 0.046,1.2 ± 0.2
SSR4 (UniProt P51571),0.998 ± 0.014,0.961 ± 0.064,0.988 ± 0.019,0.977 ± 0.027,0.998 ± 0.011,0.981 ± 0.037
YBX1 (UniProt P67809),0.986 ± 0.088,1.22 ± 0.36,1.07 ± 0.12,1.23 ± 0.072,1.21 ± 0.031,1.34 ± 0.067
NAA20 (UniProt P61599),0.999 ± 0.039,0.9558 ± 0.0052,0.991 ± 0.022,0.973 ± 0.01,1.026 ± 0.0096,0.9551 ± 0.001
CLPX (UniProt O76031),0.957 ± 0.062,0.969 ± 0.062,0.955 ± 0.074,0.909 ± 0.08,0.886 ± 0.074,0.923 ± 0.078
COX6B1 (UniProt P14854),0.864 ± 0.041,0.926 ± 0.032,0.916 ± 0.063,0.86 ± 0.055,0.821 ± 0.016,0.839 ± 0.019
SLC2A1 (UniProt P11166),1.015 ± 0.005,0.999 ± 0.042,1.02 ± 0.055,0.998 ± 0.029,1.01 ± 0.032,1.01 ± 0.053
AKT2 (UniProt P31751),0.974 ± 0.025,0.95 ± 0.043,0.969 ± 0.034,0.947 ± 0.031,0.969 ± 0.017,0.96 ± 0.044
UniProt Q12769|G3V198,1 ± 0.024,0.9518 ± 0.0046,0.9433 ± 0.006,0.9621 ± 0.0016,0.99281 ± 0.00096,0.991 ± 0.019
SH3BGRL (UniProt O75368),0.939 ± 0.027,0.966 ± 0.028,0.888 ± 0.013,0.937 ± 0.031,0.907 ± 0.015,0.897 ± 0.033
HMGN1 (UniProt P05114),1.23 ± 0.1,1.36 ± 0.18,1.28 ± 0.074,1.57 ± 0.15,1.54 ± 0.16,1.89 ± 0.36
UniProt Q06787|Q06787-3|Q06787-5|Q06787-8|Q06787-9|Q06787-7,1.05 ± 0.04,1.11 ± 0.013,1.1 ± 0.02,1.22 ± 0.066,1.24 ± 0.016,1.36 ± 0.02
SURF6 (UniProt O75683),1.05 ± 0.056,1.12 ± 0.092,1.1 ± 0.057,1.17 ± 0.095,1.14 ± 0.12,1.22 ± 0.088
UniProt P17096|P17096-2,1.01 ± 0.076,1.19 ± 0.19,1.12 ± 0.047,1.29 ± 0.057,1.31 ± 0.088,1.74 ± 0.29
DNAJC3 (UniProt Q13217),0.978 ± 0.031,0.9648 ± 0.0063,0.973 ± 0.011,1.01 ± 0.014,0.985 ± 0.021,0.999 ± 0.022
SUB1 (UniProt P53999),0.923 ± 0.049,1 ± 0.19,0.916 ± 0.088,1 ± 0.089,0.997 ± 0.043,1.02 ± 0.11
ALDH4A1 (UniProt P30038),0.99 ± 0.028,1.02 ± 0.016,0.977 ± 0.033,0.975 ± 0.023,0.938 ± 0.013,0.954 ± 0.02
GRB2 (UniProt P62993),0.985 ± 0.035,0.943 ± 0.046,0.946 ± 0.023,0.972 ± 0.01,0.944 ± 0.037,0.918 ± 0.024
CDK6 (UniProt Q00534),0.987 ± 0.029,0.951 ± 0.022,0.959 ± 0.03,0.967 ± 0.012,0.945 ± 0.033,0.91 ± 0.029
CSTF1 (UniProt Q05048),0.9781 ± 0.0088,0.931 ± 0.075,1 ± 0.015,1 ± 0.015,1.069 ± 0.0036,1.02 ± 0.046
RFX1 (UniProt P22670),1.04 ± 0.016,1.03 ± 0.015,1.03 ± 0.03,1 ± 0.033,1.01 ± 0.025,0.995 ± 0.02
